Key:
Experiment in all cases: PBM binding z-score (relative to random genomic background probes); higher = stronger binding; sequences stand for … in GC…GCGATTGACAGCGTAGAATGAAGG
[1] = system: FXR:RXRa (NR concentration 270 nM, RXRa partner concentration 90 nM)
Procedure, shortened: (§1)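 For binding z-scores, the reference was random background probes on custom Agilent 4×180K protein-binding microarrays. These arrays were incubated 1 h with ligand-free nuclear receptor dimers in PBS pH 7.4, 2% milk, 0.02% Triton X-100, 1 mM DTT, 0.2 mg/mL BSA and 0.4 mg/ml salmon testes DNA. Fluorescence was scanned after antibody detection of each partner (one per run) and regression-normalized.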

[2] = system: LXRa:RXRa (NR concentration 270 nM, RXRa partner concentration 90 nM)
Procedure, shortened: as §1

[3] = system: LXRa homodimer (NR concentration 270 nM)
Procedure, shortened: as §1

[4] = system: LXRb:RXRa (NR concentration 270 nM, RXRa partner concentration 90 nM)
Procedure, shortened: as §1

[5] = system: LXRb homodimer (NR concentration 270 nM)
Procedure, shortened: as §1

[6] = system: PPARa:RXRa (NR concentration 270 nM, RXRa partner concentration 90 nM)
Procedure, shortened: as §1

[7] = system: PPARg:RXRa (NR concentration 180 nM, RXRa partner concentration 90 nM)
Procedure, shortened: as §1

[8] = system: PPARg:RXRa 270nM:90nM, anti-RXR (NR concentration 270 nM, RXRa partner concentration 90 nM)
Procedure, shortened: as §1

[9] = system: PPARg:RXRa 30nM:10nM, anti-RXR (NR concentration 30 nM, RXRa partner concentration 10 nM)
Procedure, shortened: as §1

[10] = system: PPARg:RXRa 90nM:30nM, anti-RXR (NR concentration 90 nM, RXRa partner concentration 30 nM)
Procedure, shortened: as §1

[11] = system: PPARg:RXRa DBDmut IVT, anti-RXR (DBD mutation: RXRa K156A/R161A, NR concentration 270 nM, RXRa partner concentration 90 nM)
Procedure, shortened: as §1

[12] = system: PPARg:RXRa IVT, anti-PPARg (NR concentration 270 nM, RXRa partner concentration 90 nM)
Procedure, shortened: as §1

[13] = system: PPARg DBDmut:RXRa IVT, anti-PPARg (DBD mutation: PPARg1 K132A/R137A, NR concentration 270 nM, RXRa partner concentration 90 nM)
Procedure, shortened: as §1

[14] = system: PPARg DBDmut IVT, anti-PPARg (DBD mutation: PPARg1 K132A/R137A, NR concentration 270 nM)
Procedure, shortened: as §1

[15] = system: PPARg homodimer (NR concentration 180 nM)
Procedure, shortened: as §1

[16] = system: PXR:RXRa (NR concentration 270 nM, RXRa partner concentration 90 nM)
Procedure, shortened: as §1

[17] = system: PXR homodimer (NR concentration 270 nM)
Procedure, shortened: as §1

[18] = system: RARa:RXR (NR concentration 270 nM, RXRa partner concentration 90 nM)
Procedure, shortened: as §1

[19] = system: RARa homodimer (NR concentration 270 nM)
Procedure, shortened: as §1

[20] = system: RARb:RXRa (NR concentration 270 nM, RXRa partner concentration 90 nM)
Procedure, shortened: as §1

Sequence	PBM binding z-score [1]	PBM binding z-score [2]	PBM binding z-score [3]	PBM binding z-score [4]	PBM binding z-score [5]	PBM binding z-score [6]	PBM binding z-score [7]	PBM binding z-score [8]	PBM binding z-score [9]	PBM binding z-score [10]	PBM binding z-score [11]	PBM binding z-score [12]	PBM binding z-score [13]	PBM binding z-score [14]	PBM binding z-score [15]	PBM binding z-score [16]	PBM binding z-score [17]	PBM binding z-score [18]	PBM binding z-score [19]	PBM binding z-score [20]
TGAATGAGGTTATAAGATCCGGGAACGTTGCAAA	1.15	1.21	-0.3	0.909	-0.0595	2.45	1.01	1.33	0.723	1.15	1.11	1.48	1.46	0.366	0.364	0.692	-0.0533	1.28	-0.21	1.14
AGAATAAGGTTAAGATCAGGGAAACAGAATACAT	2.47	2.22	0.239	2.09	0.458	3.06	1.75	1.62	0.741	1.19	1.89	1.76	1.42	1.21	1.6	1.18	0.822	1.93	1.11	2.46
ACTATTAGTTGAGACGAGGGCCACCGATAGGTTG	-0.105	-0.102	-0.224	-0.593	0.0596	-0.508	0.594	-0.159	0.0911	-0.12	-0.292	0.0879	0.833	0.398	-0.375	-0.504	-0.253	-0.185	0.235	0.235
ACTAGCAGGCCAAGTTTGGGTCACTCGAACAAAG	0.398	0.0952	-0.533	0.67	-0.727	1.33	0.0973	0.504	-0.62	0.14	1.03	1.36	-0.745	-0.0393	0.399	0.625	-0.591	1.12	-0.754	1.68
ACAGACAGGTGATGAAGATAACTCAGGCTATCAT	-0.21	-0.125	-0.283	-0.276	-0.0745	-0.164	0.734	-0.057	0.429	0.0893	-0.0309	0.209	0.00107	0.948	0.0066	-0.435	0.0307	-0.227	0.47	0.0491
CGTACTGGGCCACGAAAGGTCATTGATTCAGTGA	4.13	4.99	5.16	4.46	0.336	4.75	4.87	4.93	2.22	4.16	5.64	5.82	1.54	0.503	4.05	5.71	2.11	5.78	1.22	4.17
ATCGAAAGGTCGACTAGGTGAGTATACACCGTTT	4.12	3.17	0.302	2.94	0.797	4.24	2.56	3.24	1.06	2.34	0.845	2.25	0.674	1.34	0.62	2.73	0.165	3.24	0.35	3.72
CCGACTGGGGCAGAAAGGTTACCCTACCATCCGG	0.191	0.465	-0.126	0.448	-1.02	1.5	1.17	2.33	0.336	1.78	1.23	1.93	-1.08	-1.51	0.207	0.618	-0.304	1.34	-0.533	1.73
CCTTACGGGTTAAGGTTATAGCACGGGTGGTACG	1.55	1.38	-0.0602	1.09	-0.11	2.09	1.12	1.61	0.309	1.09	0.0868	0.867	-0.169	-0.202	0.702	1.16	0.325	1.85	0.517	1.8
ATCGAAGGGTCGTGAGGTGAGTATACAGAAAGGC	2.2	1.7	-0.107	1.58	0.162	3.34	1.74	1.77	0.78	1.23	-0.293	1.48	0.829	0.999	1.33	2	0.191	2.84	0.629	2.61
TCTTGTAGATCAGCAGGTTAAGATAGCTGGCCAA	-0.0531	0.217	-0.176	0.312	-0.375	0.692	-0.179	1.28	2.71	1.95	1.75	0.446	0.0165	0.121	0.155	0.31	-0.37	0.429	-0.336	0.168
GCAAACAGGTGAAACGCAGGTAACTCAGGGTGGC	-0.182	-0.0525	-0.463	-0.425	-0.88	0.919	0.672	0.158	-0.786	-0.33	2.26	1.32	-0.68	-0.00566	-0.416	-0.255	-0.519	0.397	-0.686	0.596
AGAATGAGGTTAACATCAGGGAAACAGAATACAT	2.93	2.97	-0.211	2.21	-0.23	4.3	3.36	3.34	1.39	2.46	3.52	3.79	1.84	1.16	1.12	1.43	0.184	2.81	0.181	2.32
CCTTACGGGTCACTGAGAGGTTATAGCATTTGGA	5.67	4.71	0.946	3.9	-0.26	5.58	4.88	4.87	1.69	3.68	3.25	3.46	0.696	-0.194	3.62	5.18	0.124	5.88	1.03	4.1
AATACAGGGTCACCAGGCCAGAGTAGGTACGAAT	7.09	5.86	0.943	4.55	0.722	6.07	8.01	6.75	3.76	5.35	3.62	5.06	1.5	0.986	2.07	4.02	0.26	5.4	0.737	4.53
